According to PubChem BioAssay AID1159580 (chemical genetic matrix, 2015):
Where “and” joins values, the source holds several entries; their conditions need not be identical. Equal values may be shown once. In all, about 5,500 compounds went through this assay and about 2,000 (36%) were called active. About 18% were inconclusive and are not listed. Rule as the data show it: active = normalized growth mostly below about 0.91 (no sharp cut-off); inconclusive = no clear call, values can overlap the other calls; inactive = mostly above about 0.92. The list shows a part of the results.

Experiment: chemical genetic growth profiling, strain panel (AID 1159580);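 also: tested at 20 µM; growth read once vehicle control cultures reached saturation at 30 °C; 1 = growth at the plate median or of vehicle wells; lower values mean less growth of the strain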
Settings: S. cerevisiae deletion strains, growth OD

Measured: normalized growth

C[N+](C)(C)CCOP(=O)([O-])OP(=O)(O)OC[C@H]1OC(n2ccc(N)nc2=O)[C@H](O)[C@@H]1O (some centres not stated)
inactive: locus YAL013W, strain DEP1, hits give low values 0.99 | locus YAL021C, strain ccr4, hits give low values 1 | locus YAL026C, strain drs2, hits give low values 1 | locus YAL030W, strain snc1, hits give low values 0.991 | locus YBL061C, strain skt5, hits give low values 0.983 | locus YBR009C, strain hhf1, hits give low values 1.01 | locus YBR021W, strain FUR4, hits give low values 1.01 | locus YBR023C, strain chs3, hits give low values 0.987 | locus YBR171W, strain sec66, hits give low values 0.962 | locus YBR229C, strain ROT2, hits give low values 1 | locus YBR231C, strain swc5, hits give low values 0.976 | locus YBR279W, strain paf1, hits give low values 0.992 | locus YCL011C, strain gbp2, hits give low values 0.998 | locus YCL016C, strain dcc1, hits give low values 1.01 | locus YCL029C, strain bik1, hits give low values 0.999 | locus YCL061C, strain MRC1, hits give low values 0.972 | locus YCL069W, strain vba3, hits give low values 0.975 | locus YCR088W, strain abp1, hits give low values 0.98 | locus YDL005C, strain med2, hits give low values 0.977 | locus YDL035C, strain GPR1, hits give low values 0.993 | locus YDL040C, strain nat1, hits give low values 0.979 | locus YDL074C, strain BRE1, hits give low values 0.972 | locus YDL101C, strain DUN1, hits give low values 0.999 | locus YDL134C, strain PPH21, hits give low values 1.01 | locus YDL185W, strain tfp1, hits give low values 0.992 | locus YDL192W, strain arf1, hits give low values 1.01 | locus YDR001C, strain nth1, hits give low values 0.978 | locus YDR069C, strain doa4, hits give low values 0.976 | locus YDR101C, strain arx1, hits give low values 0.989 | locus YDR137W, strain rgp1, hits give low values 0.991 | locus YDR150W, strain NUM1, hits give low values 1 | locus YDR159W, strain sac3, hits give low values 1 | locus YDR162C, strain NBP2, hits give low values 0.981 | locus YDR195W, strain ref2 0.94 | locus YDR297W, strain sur2, hits give low values 0.989 | locus YDR318W, strain mcm21, hits give low values 1.01 | locus YDR334W, strain swr1, hits give low values 0.974 | locus YDR335W, strain msn5, hits give low values 0.991 | locus YDR388W, hits give low values 1 | locus YDR392W, strain spt3, hits give low values 1.05 | locus YDR502C, strain sam2, hits give low values 0.995 | locus YEL003W, strain gim4, hits give low values 0.986 | locus YEL037C, strain rad23, hits give low values 0.976 | locus YEL061C, strain CIN8 (second series), hits give low values 0.971 | locus YEL061C, strain CIN8, hits give low values 0.996 | locus YER015W, strain faa2, hits give low values 1 | locus YER016W, strain bim1, hits give low values 0.985 | locus YER110C, hits give low values 1 | locus YER111C, strain swi4, hits give low values 0.978 | locus YER155C, strain BEM2 (second series), hits give low values 0.98 | locus YER155C, strain BEM2, hits give low values 0.995 | locus YER167W, strain BCK2, hits give low values 1.02 | locus YFR010W, strain ubp6, hits give low values 0.974 | locus YGL078C, strain dbp3, hits give low values 0.998 | locus YGL086W, strain mad1, hits give low values 1.01 | locus YGL167C, strain pmr1, hits give low values 0.973 | locus YGL173C, strain kem1, hits give low values 0.983 | locus YGL227W, strain vid30, hits give low values 0.973 | locus YGL240W, strain doc1, hits give low values 0.969 | locus YGL248W, strain PDE1, hits give low values 1.02 | locus YGL253W, strain hxk2, hits give low values 0.993 | locus YGR078C, strain PAC10, hits give low values 0.997 | locus YGR135W, strain pre9, hits give low values 0.987 | locus YGR229C, strain SMI1, hits give low values 0.98 | locus YGR252W, strain gcn5, hits give low values 1.02 | locus YHR013C, strain ard1, hits give low values 0.969 | locus YHR027C, strain rpn1, hits give low values 0.992 | locus YHR030C, strain SLT2, hits give low values 0.998 and 1 | locus YHR079C, strain IRE1 (second series), hits give low values 1.01 | locus YHR079C, strain IRE1, hits give low values 1.01 | locus YHR094C, strain hxt1, hits give low values 0.997 | locus YHR129C, strain ARP1, hits give low values 1.01 | locus YHR142W, strain chs7, hits give low values 0.98 | locus YHR200W, strain rpn10, hits give low values 1 | locus YIL066C, strain RNR3, hits give low values 0.995 | locus YIL073C, strain SPO22, hits give low values 1.06 | locus YIL125W, strain kgd1, hits give low values 1 | locus YIR030C, strain dcg1, hits give low values 0.999 | locus YJL092W, strain hpr5, hits give low values 0.974 | locus YJL095W, strain BCK1 (second series), hits give low values 0.99 | locus YJL095W, strain BCK1, hits give low values 0.987 and 0.994 | locus YJL115W, strain asf1, hits give low values 0.977 | locus YJL129C, strain trk1, hits give low values 0.99 | locus YJL134W, strain LCB3, hits give low values 1 | locus YJL154C, strain vps35, hits give low values 0.981 | locus YJL164C, strain tpk1, hits give low values 1 | locus YJL166W, strain qcr8, hits give low values 0.963 | locus YJL168C, strain set2, hits give low values 1 | locus YJL187C, strain SWE1 (second series), hits give low values 1 | locus YJL187C, strain SWE1, hits give low values 0.993 | locus YJR043C, strain POL32, hits give low values 1.02 | locus YJR066W, strain TOR1, hits give low values 0.952
